The record followed here is PubChem BioAssay AID1362 (SRMLSC, 2008).

The whole screen tested about 190,000 compounds, of which about 4,000 (2.1%) were called active. Cut-off read from the data, not from the text of the source: active = inhibition above about 58%; inactive = the rest, inconclusive results apart; tested in S. cerevisiae. This excerpt belongs to a sample that is enriched for actives.

This test in a line: growth inhibition of WT strain, primary screen, mitochondrial fusion inhibitor project, WT and mutant strains, chemical genetic (AID 1362). Particulars: mitochondrial fusion phenotypic screen, at 10 µM.
Setting [1] is: WT strain, growth inhibition, stronger effect = higher value.

Usually inhibition stands for the relative decrease from the control value, in per cent. For the compound `CCc1nnc(NS(=O)(=O)c2ccc(N=Cc3c(C)[nH]n(-c4ccc(C)cc4)c3=O)cc2)s1`, the inhibition by setting is: under setting [1], 40.8% (inactive); (mutant strain inhibition) 28.3%.

For `Cc1cc(C)cc(OCC(=O)Nc2ccc(S(=O)(=O)Nc3ccccn3)cc2)c1`, the inhibition runs as follows: under setting [1], -6.39% (inactive); (mutant strain inhibition) -7.44%.

With `CCCN(CC1COc2ccccc2O1)C(=S)Nc1ccc(C)cc1` (stereo unspecified), the inhibition reads like this: under setting [1], 65.7% (active); (mutant strain inhibition) 33.2%.

Take `CC[N+]1(CC)CC2=Cc3ccccc3CC2C1` (stereo unspecified): the inhibition is 0.67% (inactive) under setting [1] and -6.63% (mutant strain inhibition).

Regarding `O=C(c1ccco1)N1CCN(C(=O)C2c3ccccc3Oc3ccccc32)CC1`, the inhibition was 71.1% (active) under setting [1] and 6.75% (mutant strain inhibition).

With `CC(=O)NC(Cc1ccc(F)c(F)c1)C(=O)NC1CCN(c2nnnn2-c2ccccc2)CC1` (stereo unspecified), the inhibition under setting [1] is -2.05% (inactive) and the inhibition (mutant strain inhibition) stood at 7.21%.

Take `COc1ccc(CCN=C2SCC(=O)N2Cc2ccccc2)cc1OC`: the inhibition is, setting by setting: under setting [1], -7.75% (inactive); (mutant strain inhibition) -8.9%.

In the case of `CC(=O)NC1C(Oc2ccc(C=O)cc2)OC(COC(C)=O)C(OC(C)=O)C1OC(C)=O` (stereo unspecified), the inhibition under setting [1] is -6.93% (inactive) and the inhibition (mutant strain inhibition) is -11.4%.

Turning to `COC(=O)CSc1ccc2nnc(CCNS(=O)(=O)c3ccc(C)cc3)n2n1`, the inhibition is, setting by setting: under setting [1], 8.31% (inactive); (mutant strain inhibition) 0.44%.

In the case of `Cc1ccc(SCCC(=O)Nc2cc(C)on2)cc1`, the inhibition is 10.3% (inactive) under setting [1] and -8.98% (mutant strain inhibition).

In the case of `CC(C)(C)NC(=O)CN1CCC(NC(=O)C23CC4CC(CC(C4)C2)C3)CC1`, the inhibition is -5.35% (inactive) under setting [1] and -4.48% (mutant strain inhibition).

Take `Cc1nnc(SC(C(=O)Nc2cc(Cl)cc(Cl)c2)c2ccccc2)[nH]c1=O` (stereo unspecified): the inhibition is 1.45% (inactive) under setting [1] and 9.8% (mutant strain inhibition).

For the compound `O=C(OCC(=O)c1cccs1)C1=COCCO1`, the inhibition is, setting by setting: under setting [1], 9.96% (inactive); (mutant strain inhibition) 20.9%.

Turning to `CCOc1cccc(/C=C/c2ccc3ccccc3n2)c1OC(C)=O`, the inhibition under setting [1] was 33% (inactive) and the inhibition (mutant strain inhibition) turned out to be 25.6%.

As for `CCC(=O)Nc1nc2ccccc2n1Cc1ccccc1C`, the inhibition under setting [1] was 32.7% (inactive) and the inhibition (mutant strain inhibition) was 38.1%.

Turning to `O=C(Nc1ccc(Cl)cn1)Nc1cccs1`, the inhibition runs as follows: under setting [1], 8.8% (inactive); (mutant strain inhibition) 18.2%.

Take `COc1cccc(C(=O)N2CCCC(CCC(=O)NCc3ccc(F)c(F)c3)C2)c1` (stereo unspecified): the inhibition was -18.6% (inactive) under setting [1] and 0.91% (mutant strain inhibition).

As to `CSc1ccccc1NC(=O)CN(C)CC(=O)Nc1ccc(Cl)cc1[N+](=O)[O-]`, the inhibition is 70% (active) under setting [1] and 21.8% (mutant strain inhibition).

As for `CC(C(=O)N=Nc1c(O)n(C)c2ccc(Br)cc12)n1cnc2ccccc2c1=O` (stereo unspecified), the inhibition runs as follows: under setting [1], 17.8% (inactive); (mutant strain inhibition) 30.6%.

As to `CC(C)C(c1nnnn1C(C)(C)C)N1CCN(Cc2cccnc2)CC1` (stereo unspecified), the inhibition reads like this: under setting [1], -10.2% (inactive); (mutant strain inhibition) 0.92%.

Take `Clc1ccc(Nc2nc(-c3cccs3)cs2)nc1`: the inhibition is, setting by setting: under setting [1], 78.8% (active); (mutant strain inhibition) 68.5%.

On to `COc1ccc(C(=O)NCC(=O)N/N=C/c2ccc([N+](=O)[O-])s2)cc1OC`, for which the inhibition runs as follows: under setting [1], -4.24% (inactive); (mutant strain inhibition) -9.98%.

In the case of `O=C1CN(C(=O)COC(=O)c2cnc(Cl)c(Cl)c2)c2ccccc2N1`, the inhibition by setting is: under setting [1], -3.97% (inactive); (mutant strain inhibition) -29.4%.

Turning to `CCOC(=O)C1(C)NC(c2ccco2)C2C(=O)N(c3ccccc3)C(=O)C21` (stereo unspecified), the inhibition was -2.53% (inactive) under setting [1] and -16.9% (mutant strain inhibition).

Turning to `Cc1ccccc1NC(=O)NNC(=O)OC(C)(C)C`, the inhibition reads like this: under setting [1], -2.03% (inactive); (mutant strain inhibition) -7.53%.

Consider `CCc1cccc(C)c1NC(=S)N(CCCN1CCN(C)CC1)Cc1cccs1`, for which the inhibition is 4.55% (inactive) under setting [1] and 8.76% (mutant strain inhibition).

Turning to `Cc1cc(=O)oc(C)c1C(=O)NCc1ccc(F)cc1`, the inhibition was -0.25% (inactive) under setting [1] and 16.4% (mutant strain inhibition).

On to `O=S1(=O)CCC(NC(=S)SCc2ccccc2Br)C1` (stereo unspecified), for which the inhibition under setting [1] is -2.13% (inactive) and the inhibition (mutant strain inhibition) amounted to 13.4%.

For the compound `O=C(O)CCC(=O)NCc1ccc2[nH]c3c(c2c1)CCCC3`, the inhibition is 16.4% (inactive) under setting [1] and 10.2% (mutant strain inhibition).

Take `CC(=O)Nc1cccc(-c2cnc3ccccc3n2)c1`: the inhibition under setting [1] is 13.3% (inactive) and the inhibition (mutant strain inhibition) was 9.81%.

`OCCC1CN(Cc2ccc3nsnc3c2)CCN1C1CCCC1` (stereo unspecified): the inhibition runs as follows: under setting [1], 2.03% (inactive); (mutant strain inhibition) 2.69%.

With `CCOC(=O)N1CCN(Cc2nc3ccc([N+](=O)[O-])cc3c(=O)n2-c2cccc(OC)c2)CC1`, the inhibition under setting [1] is -16.2% (inactive) and the inhibition (mutant strain inhibition) was 2.45%.

For the compound `Fc1ccc(COc2cccc(-c3n[nH]c(=S)o3)c2)cc1`, the inhibition runs as follows: under setting [1], -4.32% (inactive); (mutant strain inhibition) -2.8%.

For `Cc1ccc(NC(=S)N/N=C2/CCCc3c(C)cc(C)cc32)cc1`, the inhibition was 23.1% (inactive) under setting [1] and 23.1% (mutant strain inhibition).

As to `CC(C)N(Cc1ccccc1)C(=O)COC(=O)c1cnccn1`, the inhibition is -8.68% (inactive) under setting [1] and -4.78% (mutant strain inhibition).

In the case of `Cc1nnc(SCC(=O)N2c3ccccc3C(C)(c3ccc(Cl)cc3)CC2(C)C)s1` (stereo unspecified), the inhibition was 68.9% (active) under setting [1] and 10.2% (mutant strain inhibition).

Take `CC(C)(c1ccccc1)c1ccc(OCCN)cc1`: the inhibition under setting [1] is 79.8% (active) and the inhibition (mutant strain inhibition) came to 43.4%.

Turning to `C=CCn1c(N)c(C(=O)OCC(C)C)c2nc3ccccc3nc21`, the inhibition runs as follows: under setting [1], 66.3% (active); (mutant strain inhibition) -15.2%.

On to `O=C(Nc1ccccc1)Nc1nc2ccccc2s1`, for which the inhibition runs as follows: under setting [1], -5.57% (inactive); (mutant strain inhibition) -20.5%.

As for `CC1CC(C)CN(CCC(=O)Nc2ccc3c(c2)CCC3)C1` (stereo unspecified), the inhibition under setting [1] is 2.25% (inactive) and the inhibition (mutant strain inhibition) is 2.32%.

As to `Cc1nn(-c2ccccn2)c2c1C(c1ccncc1)C1=C(CC(C)(C)CC1=O)N2` (stereo unspecified), the inhibition under setting [1] is -4.23% (inactive) and the inhibition (mutant strain inhibition) was -14.9%.

In the case of `COc1cccc(NC(=S)N(CCc2c(C)[nH]c3ccccc23)Cc2ccco2)c1`, the inhibition reads like this: under setting [1], 63.2% (active); (mutant strain inhibition) -12.2%.

As for `COc1cc(OC)cc(-c2nnc(N(C)C(=O)c3ccncc3)s2)c1`, the inhibition under setting [1] is -11% (inactive) and the inhibition (mutant strain inhibition) was -7.45%.
